# Assay results reported in PubChem BioAssay (NCI).
# Compounds without any hit were thinned out: in the full panel of roughly 83,000, 20% have a hit.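 Compound tested at a single concentration for 48 hours in 96-well plates; a percent growth value below 10 was scored as active.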 A number with no mark means an inactive call. Activity calls are given as the source filed them.
# Experiments:
# Assay in all cases: NCI-60 one-dose screen, 48 h (100 = growth as untreated, 0 = no growth, -100 = all killed)
# Details in all cases: 10 µM unless noted
# [1] = test system: HCT-15 colon
# [2] = test system: HT29 colon
# [3] = test system: SNB-75 CNS
# [4] = test system: SNB-19 CNS
# [5] = test system: U251 CNS
# [6] = test system: PC-3 prostate
# [7] = test system: SK-MEL-5 melanoma
# [8] = test system: UACC-62 melanoma
# [9] = test system: LOX IMVI melanoma
# [10] = test system: SK-MEL-28 melanoma
# [11] = test system: SK-MEL-2 melanoma
# [12] = test system: EKVX NSCLC
# [13] = test system: SN12C renal
# [14] = test system: UO-31 renal
# [15] = test system: TK-10 renal
# [16] = test system: ACHN renal
# [17] = test system: CAKI-1 renal
# [18] = test system: A498 renal
# [19] = test system: CCRF-CEM leukemia
# [20] = test system: MOLT-4 leukemia
SMILES,growth [1],growth [2],growth [3],growth [4],growth [5],growth [6],growth [7],growth [8],growth [9],growth [10],growth [11],growth [12],growth [13],growth [14],growth [15],growth [16],growth [17],growth [18],growth [19],growth [20]
Cc1cc(NC(=O)c2cnc(N3CCN(CCOCCOCCOCCOCCC(=O)N[C@H](C(=O)N4C[C@H](O)C[C@H]4C(=O)N[C@@H](C)c4ccc(-c5scnc5C)cc4)C(C)(C)C)CC3)cn2)c2ncccc2c1,60.5%,5.72% (active),6.69% (active),27.7%,4.36% (active),1.95% (active),-41.1% (active),-57.1% (active),-85.8% (active),-75.1% (active),-17.8% (active),60%,-2.01% (active),75.8%,69.3%,37.9%,42.9%,78.6%,-1.88% (active),1.53% (active)
COc1cccc2cc(-c3cc4ccccc4[nH]3)/c(=N/C(=S)Nc3ccc(C)cc3)oc12,72%,86.3%,-8.91% (active),52.8%,74.9%,55.6%,73.8%,65.7%,71.2%,78.4%,85%,60.9%,77.6%,85.3%,94.3%,27.9%,19.2%,63%,–,101%
O=C1/C(=C/c2ccc(O)cc2)COc2ccc(-c3ccccc3)cc21,48.1%,27.1%,90.4%,109%,63.6%,60%,81.7%,88.4%,53.9%,117%,66.9%,105%,76.2%,42.9%,83.9%,86%,132%,100%,-25.2% (active),-22.5% (active)
O=C(OCc1nc2nc(Cl)nc(N3CCOCC3)c2[nH]1)n1ccnc1,-35.2% (active),-55.2% (active),-14.2% (active),62.9%,1.06% (active),-24.5% (active),20.1%,-80.4% (active),-77.1% (active),-36.5% (active),-67.1% (active),62.1%,8.48% (active),-81% (active),-77.4% (active),-100% (active),-68.8% (active),-4.23% (active),-12% (active),9.71% (active)
Nc1nnc2cc(Cl)ccc2n1,94.2%,119%,91.6%,104%,98.4%,77%,102%,93.1%,87.9%,114%,-25.9% (active),112%,90.1%,89.8%,136%,89.9%,112%,54%,87.7%,111%
COc1ccc(-c2nc(N/N=C/c3cccc(O)c3)nc(N3CCOCC3)c2C#N)cc1,46.9%,72.6%,23.6%,85.9%,58.9%,56.5%,80.1%,90.1%,79.6%,33.9%,85.6%,88.7%,78.3%,34.4%,88.4%,57.8%,77%,85.7%,26.3%,39.8%
COc1cc2nc(Cc3ccc(C)cc3)[nH]c(=O)c2cc1OC,104%,107%,95.6%,97.9%,117%,101%,109%,95.1%,105%,96.6%,123%,109%,99.6%,97.5%,292%,110%,129%,90.6%,1.89% (active),95%
O=C1Nc2c(ccc(Cl)c2Cl)/C1=C/c1ccc(O)cc1,90.8%,94.7%,56.7%,68.8%,83.8%,98.1%,87.1%,76.7%,63.7%,123%,108%,62.1%,97.4%,61.8%,101%,87.6%,59.7%,115%,–,77.3%
COc1ccc2c(c1)OC1=C(C(=O)OC1)C2c1cc(OC)c(OC)c(OC)c1 (stereo not drawn),19%,6.93% (active),41.1%,33.8%,21.6%,28.1%,16.1%,42.3%,50.8%,53.5%,27.3%,50.7%,47.7%,51.5%,67.4%,48.8%,55.6%,-1.39% (active),–,20.4%
COc1cc(-c2nc3sccn3c2-c2ccnc(NCCNS(=O)(=O)c3ccc(F)cc3)n2)ccc1F,13.2%,10.8%,52.7%,35.7%,17.5%,6.16% (active),-75.3% (active),-65.2% (active),4.75% (active),19.2%,-38.3% (active),23.6%,15.1%,-11.1% (active),20.2%,0.0766% (active),8.83% (active),22.5%,2.47% (active),-15.4% (active)
COc1cnccc1-c1nc2ccc3[nH]ncc3c2c2c1CCCC2,46.1%,51.8%,24.1%,85.3%,83.9%,68.2%,54.1%,38.1%,31.7%,58.6%,81.2%,18.2%,62.4%,29.4%,60.7%,37.6%,18%,13.2%,–,28.2%
COc1cc(-c2cc(=O)oc3cc(O)ccc23)c(OC)c2c1OCO2,92.4%,102%,84.9%,97.4%,94.6%,80.6%,90.6%,74.3%,93.8%,97%,96.6%,90.6%,84%,72.2%,108%,91.2%,76.9%,94.6%,–,100%
COc1ccc(-c2nc3sccn3c2/C=C/C(=O)c2cc(OC)c(OC)c(OC)c2)cc1,40.2%,46.9%,37.2%,59.9%,43.1%,32.2%,-10.9% (active),46.6%,41.4%,84.2%,43.9%,60%,62.5%,17.6%,82.7%,55.7%,42.4%,84.9%,–,29.8%
COc1ccc(-c2nc(SC)nc(N3CCOCC3)c2C#N)cc1,93.9%,92.3%,60.5%,96.7%,91.1%,81.1%,98.4%,83.5%,96.1%,106%,101%,97.7%,96.5%,67.4%,97.5%,94.3%,81.4%,63.1%,88.7%,87.6%
COc1ccc(Cl)cc1NC(=O)c1c(NC(=O)C(F)(F)C(F)(F)F)sc2c1CCCCC2,14.9%,3.87% (active),-9.76% (active),14.5%,7.27% (active),5.18% (active),-58.3% (active),6.99% (active),17.6%,23.3%,-30% (active),-5.45% (active),5.95% (active),1.55% (active),10.7%,1.54% (active),-13.6% (active),-45.1% (active),–,8.91% (active)
